Experimental data published in PubChem BioAssay AID686978 (National Center for Advancing Translational Sciences (NCATS), 2013).
Hit rate of the full screen: of about 420,000 compounds, about 64,000 (15%) were called active. Not shown: some 27% with an inconclusive outcome. The call rests on the fitted dose curve; in most records, active means well fitted inhibition curve with a large enough effect; inconclusive means small, poorly fitted or top-dose-only effect; inactive means flat fitted curve, though single readings scatter. These entries were drawn from the full list. Where a call stands in place of a potency, no number is given.

experiment: qHTS for Inhibitors of human tyrosyl-DNA phosphodiesterase 1 (TDP1): qHTS in cells in absence of CPT; conditions: DT40 Tdp1-/- hTDP1 cells, no CPT, ATP luminescence, 48 h; activity change, negative = growth inhibition: at 46.2 µM (top of the series); further: nearly all actives have a fitted effect of over 55% in size
In short: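 Chicken DT40 Tdp1-/- cells complemented with human TDP1, screened without camptothecin (DMSO vehicle only), 400 cells/well. Compounds pin-transferred, cells incubated at 37 °C for at least 48 hr. Growth read as ATP-dependent luminescence (CellTiter-Glo, 30 min at RT).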
Potency means the concentration at half of the fitted maximal effect.

Row | Compound | Potency
1 | COc1ccc(C(=S)Nc2ccccc2)cc1 | inactive
2 | N=C1C(c2nc3ccccc3[nH]2)=C(O)CN1NC(=O)c1c[nH]c2ccccc12 | inactive
3 | C[C@H](NC(=O)OC(C)(C)C)c1nnc(SCC(N)=O)o1 | inactive
4 | N#CC(C(N)=O)=C1CCC2(CC1)OCCCCO2 | inactive
5 | Cc1ccc(OCC(=O)N/N=C\c2ccco2)c(C)c1 | inactive
6 | COCCCNC(=O)C1CCC(CNS(=O)(=O)c2ccc(OC)cc2)CC1 (configuration not stated) | inactive
7 | CC(C)C[C@H]1CNC(=S)N1C[C@H]1CCCN1C[C@H](Cc1ccc(O)cc1)N1C[C@H](Cc2ccc(O)cc2)N(CC2CCCCC2)C1=S | 25.9 µM (active)
8 | CCc1cccc(C)c1NC(=O)COC(=O)CNC(=O)c1cccs1 | inactive
9 | Cc1ccc2c(NC(=O)C3CC3)cccc2n1 | inactive
10 | COc1ccc(CNc2nc3c(c(=O)[nH]c(=O)n3C)n2Cc2ccccc2)cc1 | inactive
11 | O=C(Nc1ccccc1Cl)/C(Cl)=C(\Cl)S(=O)c1ccccc1 (configuration not stated) | 0.206 µM (active)
12 | O=C(N/N=C/c1ccco1)c1csc2c1CCCC2 | 5.8 µM (active)
13 | CC1(C)C2CCC1(CS(=O)(=O)NCCc1c[nH]c3ccccc13)C(=O)C2 (configuration not stated) | inactive
14 | COc1ccc(CC(=O)Nc2nc(-c3ccc(F)c(F)c3)cs2)cc1OC | 6.51 µM (active)
15 | N#Cc1c(-c2cccs2)nc(SCC(=O)c2ccc(Br)cc2)[nH]c1=O | inactive
16 | Cc1cc(C)n2nc(C(=O)NC(C)(C)C)nc2n1 | inactive
17 | CC(C)(C)NC(=O)NC(=O)COC(=O)C1c2ccccc2Oc2ccccc21 | inactive
18 | CCOCCCNC(=S)Nc1ccc2nc(N3CCN(CC)CC3)cc(C)c2c1 | inactive
19 | CCOC(=O)c1c(C)nc2c(c1C)c(=O)oc1ccccc12 | inactive
20 | O=C(CCC(=O)OCC(F)(F)C(F)F)NCc1ccccc1 | inactive
21 | CCOc1cccc(NC(=O)C2CCCN(S(=O)(=O)c3ccc(OC)cc3)C2)c1 (configuration not stated) | 23.1 µM (active)
22 | Cc1cc(/C=C2\SC(=O)N(C)C2=O)c(C)n1-c1cccc(C(=O)O)c1 | inactive
23 | O=C(NCCN1CCOCC1)C1CCN(S(=O)(=O)c2ccccc2)CC1 | inactive

Row | Compound | Potency
24 | COc1ccc(C(=O)n2nc(C)c(Br)c2C)cc1OC | inactive
25 | CN(C)/C=C(/C(=O)c1ccccc1Cl)S(C)(=O)=O | inactive
26 | CC1(C)CC(=O)C=C(NCCN2CCNCC2)C1 | inactive
27 | Cc1cccc(N(C)C(=O)c2cc3c(=O)[nH]c4ccc(C)cc4c3s2)c1 | 5.17 µM (active)
28 | COCCCNC(=O)/C=C/c1ccc(OCc2c(F)cccc2Cl)cc1 | inactive
29 | COc1ccc(N2CC(C(=O)NCCS(=O)(=O)N3CCN(c4ccccc4)CC3)CC2=O)cc1 (configuration not stated) | inactive
30 | O=C(c1cccnc1)N1CCN(S(=O)(=O)c2cccs2)CC1 | inactive
31 | CN(CCOc1ccc(CC2SC(=O)NC2=O)cc1)c1ccccn1 (configuration not stated) | inactive
32 | CCOC(=O)N1CCN(C(=O)COC(=O)c2cccc(S(C)(=O)=O)c2)CC1 | inactive
33 | CSc1ccc(NC(=O)Cn2nnnc2-c2ccccc2F)cc1 | inactive
34 | CC(=O)Nc1ccc2c3c(ccc([N+](=O)[O-])c13)CC2 | inactive
35 | CNC(=S)N/N=C/c1ccc(OCc2ccccc2)c(Br)c1 | 10.3 µM (active)
36 | CCCNC(=O)c1cc(C2CCCCN2S(=O)(=O)c2cn(C)cn2)on1 (configuration not stated) | inactive
37 | Cc1ccccc1Nc1nnc(SCC(=O)c2cc3ccccc3o2)s1 | inactive
38 | O=S(=O)(NCCc1nnc2ccc(SCc3ccc(Cl)cc3Cl)nn12)c1ccccc1 | 14.6 µM (active)
39 | CS(=O)(=O)c1ccc(Cl)c(NC(=O)COC(=O)c2ncc(Cl)c(Cl)c2Cl)c1 | inactive
40 | COc1ccccc1NC(=O)CN1C(=O)c2ccccc2Sc2ccc(C(=O)N3CCCC3)cc21 | inactive
41 | O=C(NCCc1ccccn1)c1ccc(COc2ccccc2)o1 | inactive
42 | CC(=O)CCC(=O)c1ccc2ccccc2c1 | inactive
43 | Cc1ccsc1C(=O)NNC(=O)COc1ccc(Br)cc1 | inactive
44 | Cc1ccc(NC(=O)C(C)OC(=O)Cc2c[nH]c3ccccc23)cc1S(=O)(=O)N1CCOCC1 (configuration not stated) | inactive
45 | COc1cccc(/C=C2\SC(=S)N(CCCC(=O)N3CCOCC3)C2=O)c1 | 18.4 µM (active)
46 | O=c1ccc2cc(S(=O)(=O)NCCCc3ccccc3)ccc2[nH]1 | inactive

Row | Compound | Potency
47 | Cc1ccc(C(=O)N/C(=C\c2ccc(F)cc2)C(=O)NCCN2CCOCC2)cc1 | inactive
48 | C=CCn1c(C)cc(C2=NNC(=NCC)SC2)c1C | 20.6 µM (active)
49 | O=S(=O)(Nc1n[nH]c(C(F)(F)F)n1)c1ccccc1 | inactive
50 | COC(=O)C1=C(C)Nc2ncnn2C1c1cccnc1 (configuration not stated) | inactive
51 | Cc1cccc(CN2CCC(n3nccc3NC(=O)c3ccccc3C)CC2)n1 | inactive
52 | CCC(C)(C)n1nnnc1C(c1cccs1)N1CCN(c2nc3ccccc3s2)CC1 (configuration not stated) | 15.8 µM (active)
53 | O=C(CCn1nnnc1CN1CCOCC1)N1CCC(c2ccccc2Cl)C1 (configuration not stated) | inactive
54 | O=C(NCCCn1ccnc1)c1cc2c(s1)CCCC2 | inactive
55 | O=S(=O)(NC1CC1)c1ccc(Cl)cc1 | inactive
56 | NNC(=O)c1cnn(-c2ccccc2)c1C(F)(F)F | inactive
57 | CC(C)c1ccc(Nc2nnc(SCC(=O)c3nnc(-c4ccccc4)o3)s2)cc1 | 11.6 µM (active)
58 | O=C(NCCC1CCCCN1S(=O)(=O)c1cccs1)C(=O)Nc1ccc(F)cc1F (configuration not stated) | 2.59 µM (active)
59 | CC1(C(=O)Nc2ccccc2Br)CCN1C(=O)CC1CC1 (configuration not stated) | inactive
60 | O=[N+]([O-])c1ccc(O)c(/C=N/Nc2ccccc2[N+](=O)[O-])c1 | 18.4 µM (active)
61 | O=C(O)c1ccc(NC(=O)c2ccc(COc3ccc(Cl)cc3)o2)cc1 | inactive
62 | Cc1cnc(CNc2cc(-c3c(C)noc3C)ncn2)cn1 | inactive
63 | Cc1ccccc1-c1nc(SCC(=O)N(C)c2ccccc2)c2c(=O)n(C)c(=O)n(C)c2n1 | 9.2 µM (active)
64 | COc1ccc(Cn2cccc(NC(=O)Nc3ccc(C#N)cc3)c2=O)cc1 | inactive
65 | CCn1cc(/C=C(\NC(=O)c2cc(OC)c(OC)c(OC)c2)C(=O)N2CCN(C)CC2)c2ccccc21 | inactive
66 | COc1ccc(-c2cc(C(=O)NCc3ccco3)no2)cc1OC | inactive
67 | O=C(Nc1nnc(COc2ccccc2)s1)Nc1ccccc1F | inactive
68 | Cc1ccc(NC(=O)CSCC(=O)Nc2sccc2C#N)cc1 | inactive
69 | CN(C)c1ccc2c(=O)[nH][nH]c(=O)c2c1 | inactive

Row | Compound | Potency
70 | NC(=O)c1ccccc1N=Cc1ccc2ccccc2c1 | 16.4 µM (active)
71 | CCOC(=O)CC1C(=O)NCCN1C(=O)COc1ccc(Br)cc1C (configuration not stated) | inactive
72 | Cc1ccc(CNC(=O)C(=O)c2cn(CC(=O)N3CCOCC3)c3ccccc23)cc1 | inactive
73 | O=C1C2N=NN(CC(=O)N3N=C(c4cccc5ccccc45)CC3c3ccccc3)C2C(=O)N1c1ccccc1 (configuration not stated) | 29.1 µM (active)
74 | COCCN(Cc1nc(-c2ccc(C(F)(F)F)cc2)no1)C(C)C | inactive
75 | O=C(c1cccs1)N1CCCC(c2nc(-c3ccc(F)cc3)no2)C1 (configuration not stated) | 16.4 µM (active)
76 | CSC1=NC2(C)CCCCC2C12C=CC(=O)C=C2 (configuration not stated) | inactive
77 | COc1ccc(Nc2ncnc3ccc(Br)cc23)c(OC)c1 | inactive
78 | COc1ccc(CCNC(=O)CSc2nc3[nH]ncc3c(=O)n2-c2cccc(C(F)(F)F)c2)cc1OC | inactive
79 | CCc1ccc(OCC(=O)OCC(=O)c2c(N)n(C)c(=O)n(C)c2=O)cc1 | inactive
80 | O=C(c1cccc(-n2cccc2)c1)N1CCN(S(=O)(=O)c2ccc(F)cc2)CC1 | inactive
81 | CN(C)C(=O)c1nc2ccc(Cl)cn2c1CN1CCN(c2ncccn2)CC1 | inactive
82 | CC(C)CCNC(=O)CCNS(=O)(=O)c1ccc(Cl)cc1 | inactive
83 | COCCn1c(CN(Cc2ccccc2)Cc2ccccc2)nc2c1c(=O)n(C)c(=O)n2C | 25.9 µM (active)
84 | COc1cccc(C(=O)Nc2nnc(S(=O)(=O)N(C)c3ccccc3)s2)c1 | inactive
85 | O=C(Nc1ccccc1C(=O)N1CCCCC1)c1ccco1 | inactive
86 | O=C(c1cn(CC2CCCN(Cc3cc4ccccc4s3)C2)nn1)N1CCCC1 (configuration not stated) | inactive
87 | O=C(O)CSc1nnc(-c2ccc3c(c2)OCO3)n1-c1ccccc1 | inactive
88 | CCN(CC)C(=O)C(C)N1c2cccc3cccc(c23)S1(=O)=O (configuration not stated) | 16.4 µM (active)
89 | Cc1cc(NC(=O)CSc2nccn2-c2ccc([N+](=O)[O-])cc2)no1 | inactive
90 | O=C(NCc1ccco1)C(=O)c1cn(CC(=O)N2CCCCCC2)c2ccccc12 | inactive
91 | C=C(C)C1CC=C(C)/C(=N/NC(=O)CCCNc2cccc(C)c2)C1 (configuration not stated) | inactive
92 | CCC(=O)N(C)C(c1ccccc1Cl)c1nnnn1-c1c(C)cccc1C (configuration not stated) | 18.4 µM (active)

Row | Compound | Potency
93 | COC(=O)c1cc2nc(-c3ccccc3)cc(C(F)(F)F)n2n1 | inactive
94 | Cc1nc2cc(NC(=O)NC3CC3)ccc2n1C | inactive
95 | Cc1ccc(/C=N/NC(=S)NC2CCCCC2)o1 | 4.11 µM (active)
96 | C(=N/Nc1cc(N2CCOCC2)nc(N2CCOCC2)n1)/c1ccccc1 | 20.6 µM (active)
97 | COc1ccc(NC(=O)COC(=O)CNC(=O)C2CCCCC2)cc1 | inactive
98 | O=C1OC(Oc2ccc(Br)cc2)(c2ccccc2)c2ccccc21 (configuration not stated) | inactive
99 | CCCC(C)NC(=O)C1CCN(C(=O)C2CC(=O)N(c3ccc(C)cc3)C2)CC1 (configuration not stated) | inactive
100 | COc1ccc(-c2cc(C(=O)NC(C(=O)O)C(C)C)c(C)o2)cc1OC (configuration not stated) | inactive
101 | Brc1cnc(N2CCCC2)nc1N1CCCCC1 | inactive
102 | Cc1noc(C)c1C(=O)NCC1COc2ccccc2O1 (configuration not stated) | inactive
103 | Cn1c(=O)[nH]c(=O)c2c1[nH]c(=S)n2Cc1ccccc1 | inactive
104 | CCCSc1nc2[nH]ncc2c(=O)[nH]1 | inactive
105 | Cc1nnc(N/N=C/c2ccccn2)[nH]c1=O | 2.91 µM (active)
106 | CC1(C)O[C@@H]2CC3C4C[C@H](F)C5=CC(=O)C=CC5(C)C4C(O)CC3(C)[C@]2(C(=O)CO)O1 (some centres not stated) | inactive
107 | Cc1cc(C)cc(N(C(C)C(=O)Nc2c(C)n(C)n(-c3ccccc3)c2=O)S(C)(=O)=O)c1 (configuration not stated) | inactive
108 | Cc1ccc(Cc2nc(-c3cccc(C)c3)no2)cc1 | inactive
109 | CCc1cccc(C)c1NS(=O)(=O)c1cc(Br)cnc1N | 18.4 µM (active)
110 | CC1(C)CC(=O)C(CC(=O)N2CCC(Cc3ccccc3)CC2)C(=O)C1 | inactive
111 | CCC(C)(C)n1nnnc1C(c1ccccc1OC)N1CCSCC1 (configuration not stated) | inactive
112 | COc1cc(OC)c(NC(=O)C2CCCN2C(=O)OCc2ccccc2)cc1Cl (configuration not stated) | inactive
